Records with an inconclusive call do not appear. Entries that show only a call come without a potency. The source made the active and inactive calls. The call rests on the fitted dose curve. Bridge positions count the residues as written; N and C are the ends. Square brackets hold non-standard residues; d marks the D form. Peptide text beside a SMILES is read from it. hArg = N=C(N)NCCCC[C@H](N)C(=O)O; Mpa = O=C(O)CCS
target: 5-hydroxytryptamine receptor 2A (Homo sapiens) (UniProt P28223); test: 5-hydroxytryptamine receptor 2A (HTR2A) small molecule antagonists, cell-based qHTS assay (AID 1963586); settings: HTR2A-CHO cells, DOI-induced calcium flux, fluorescence; series mostly up to 61.5 µM; further: nearly all actives have a fitted effect of over 45% in size
Sequence (P28223 whole entry, looked up): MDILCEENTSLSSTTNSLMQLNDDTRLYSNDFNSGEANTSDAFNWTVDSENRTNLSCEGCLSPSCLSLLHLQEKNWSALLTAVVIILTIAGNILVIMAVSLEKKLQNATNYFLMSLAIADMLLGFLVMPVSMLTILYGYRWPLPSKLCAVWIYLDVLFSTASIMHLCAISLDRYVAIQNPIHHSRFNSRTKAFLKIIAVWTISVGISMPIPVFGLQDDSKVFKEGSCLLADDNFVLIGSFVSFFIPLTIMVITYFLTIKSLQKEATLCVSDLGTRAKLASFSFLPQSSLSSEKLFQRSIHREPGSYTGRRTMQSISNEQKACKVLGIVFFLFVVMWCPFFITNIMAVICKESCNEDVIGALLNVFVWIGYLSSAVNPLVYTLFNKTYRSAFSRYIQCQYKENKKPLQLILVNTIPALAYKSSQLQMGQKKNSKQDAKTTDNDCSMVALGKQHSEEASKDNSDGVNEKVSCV
Excerpt: National Center for Advancing Translational Sciences [NCATS]
Division of Preclinical Innovation [DPI]
U.S. Environmental Protection Agency [EPA]
National Institutes of Environmental Health Sciences [NIEHS]
National Toxicology Program [NTP]
U.S. Food and Drug Administration [FDA]
The HTR2A receptor is a subtype of the 5-HT2 receptor that belongs to the serotonin receptor family and is a G protein-coupled receptor (GPCR). The HTR2A-CHO cell line stably expressing human 5-hydroxytryptamine receptor 2A (HTR2A) can be used for screening antagonists of interactions between 5-HT2 and its ligands. The HTR2A-CHO calcium flux assay is a homogeneous fluorescence-based assay for detecting the intracellular calcium level using FDSS kinetic plate reader system.
Tox21 Assay Protocol Summary:
HTR2A-CHO cells were dispensed at 2000 cells/3uL/well in 1536-well black-clear bottom plates using a Multidrop Dispenser. After the assay plates were incubated at a 37 C/5% CO2 incubator for 18 h, 3 uL of Dye Loading Buffer was transferred to the assay plate by a Flying Reagent Dispenser. The assay plates were incubated at 37 C for 1h. For antagonist mode, 23 nL of compounds dissolved in DMSO, positive controls or DMSO only was transferred to the assay plate by a pin tool. After 5 min incubation at room temperature, 1.5 uL of 4-Iodo-2,5-dimethoxy-alpha-methylbenzeneethanamine hydrochloride (DOI) at 4nM was added to each well. The fluorescence intensity in the plates was measured using FDSS 7000EX kinetic plate reader for 3 min at 1 sec intervals.

Row | Compound | Potency
1 | [Cl][Hg][c]1ccccc1 | inactive
2 | CCS(=O)(=O)C(C)(C)S(=O)(=O)CC | inactive
3 | C=COC(C)=O | inactive
4 | CC(C)(O)c1cnn2c(-c3ccc(F)c(-c4c(F)cccc4C#N)c3)cnc2n1 | inactive
5 | CCN1CCC2(CC1)COc1cc3c(cc12)N(C(=O)c1ccc(-c2ccc(-c4nnc(C)o4)cc2C)cc1)CC3 | inactive
6 | c1cc(OCC2CO2)ccc1Cc1ccc(OCC2CO2)cc1 (stereo not given) | inactive
7 | Cc1ccc(C)c2ccccc12 | inactive
8 | Nc1cc2c3c(c1)C(c1ccccc1)=N[C@@H](NC(=O)c1cccnc1)C(=O)N3CC2 | inactive
9 | NCCCNCCCN | inactive
10 | CCOC(=O)CCN(SN(C)C(=O)Oc1cccc2c1OC(C)(C)C2)C(C)C | inactive
11 | CCOc1cccc(C2(N3CCN(c4ccccc4)CC3)CCC(C)CC2)c1 (stereo not given) | inactive
12 | CCCCP(CCCC)CCCC | inactive
13 | FC(F)C(F)(F)OCC(Cn1cncn1)c1ccc(Cl)cc1Cl (stereo not given) | inactive
14 | COc1cccc2c1C(=O)c1c(O)c3c(c(O)c1C2=O)C[C@@](O)(C(=O)CO)CC3OC1CC(N2CCOC(OC)C2)C(O)C(C)O1 (stereo not given in full) | inactive
15 | NC(=S)C(N)=S | inactive
16 | CCOP(=O)(N=C1SCCS1)OCC | inactive
17 | CNC(=O)O/N=C(\C)C(C)S(C)(=O)=O (stereo not given) | inactive
18 | Clc1cc(C(Cl)(Cl)Cl)cnc1Cl | inactive
19 | NNCc1ccccc1 | inactive
20 | Nc1nc(N)nc(N)n1 | inactive

Row | Compound | Potency
21 | COP(=O)(OC)O/C(C)=C/C(=O)N(C)C | inactive
22 | COP(=S)(OC)Oc1ccc([N+](=O)[O-])c(C)c1 | inactive
23 | CCC(C)c1cc(C(C)(C)C)cc(-n2nc3ccccc3n2)c1O (stereo not given) | inactive
24 | CC(=O)CCc1ccc2c(c1)OCO2 | inactive
25 | COP(=S)(OC)Oc1c(Cl)cc(C)cc1Cl | inactive
26 | O=[N+]([O-])C(Br)(CO)CO | inactive
27 | CCOP(=S)(OCC)SCCl | inactive
28 | Nc1ccc([N+](=O)[O-])cc1Cl | inactive
29 | Cc1ccccc1OP(=O)(Oc1ccccc1C)Oc1ccccc1C | inactive
30 | CCOC(=O)COc1cc(-c2nn(C)c(OC(F)F)c2Cl)c(F)cc1Cl | inactive
31 | BrCCCCBr | inactive
32 | Cc1cc(C)nc(Nc2ccccc2)n1 | inactive
33 | CC[C@H](C)[C@H]1O[C@]2(C=C[C@@H]1C)C[C@@H]1C[C@@H](C/C=C(\C)[C@@H](O[C@H]3C[C@H](OC)[C@@H](O[C@H]4C[C@H](OC)[C@@H](NC)[C@H](C)O4)[C@H](C)O3)[C@@H](C)/C=C/C=C3\CO[C@@H]4[C@H](O)C(C)=C[C@@H](C(=O)O1)[C@]34O)O2 | inactive
34 | CCC(C)(C)O | inactive
35 | S=C(SSC(=S)N1CCCCC1)N1CCCCC1 | inactive
36 | C#CC(C)(C)O | inactive
37 | CC(O)C#N (stereo not given) | inactive
38 | C[N+]1(CCF)[C@@H]2CC[C@H]1CC(OC(=O)C(O)(c1ccccc1)c1ccccc1)C2 (stereo not given in full) | inactive
39 | c1cc2ccc3cccc4ccc(c1)c2c34 | inactive
40 | NC(=O)[C@@H]1CSSCCC(=O)N[C@@H](CCCCN=C(N)N)C(=O)NCC(=O)N[C@@H](CC(=O)O)C(=O)N[C@@H](Cc2c[nH]c3ccccc23)C(=O)N2CCC[C@H]2C(=O)N1 ([Mpa][hArg]GDWPC-NH2; disulfide 1-7) | inactive

From PubChem BioAssay (Tox21)
